Data as given in PubChem BioAssay (Tox21).
“And” between values parts separate entries of the source, which are not always exact repeats. Identical values can stand only once. A number with no mark means an inactive call. Calls follow the shape of the full dose curve.

Assay: qHTS assay to identify small molecule agonists of the estrogen related receptor (ERR) signaling pathway from Tox21 library (AID 1224849); also: nearly all actives have a fitted effect of over 15% in size
Details: ERR reporter cell line, ONE-Glo luciferase, 18 h; at 42.5 µM (top of the series)
From the text: National Center for Advancing Translational Sciences [NCATS]
NIH Chemical Genomics Center [NCGC]
U.S. Environmental Protection Agency [EPA]
National Institutes of Environmental Health Sciences [NIEHS]
National Toxicology Program [NTP]
Estrogen related receptors (ERRs), the first orphan nuclear receptors discovered, play an important role in the control of cellular energy metabolism. ERRs are required for high-energy production in response to the environmental challenges. ERR-alpha was also identified as an adverse marker for breast cancer progression; ERR-alpha-positive tumors have a poor prognosis. To screen and to identify environmental compounds that perturb the ERR signaling pathways could provide valuable information for potential therapeutic or preventive measures in the treatment of metabolic disease. For identifying ERR agonists, ERR cell line (provided by NTP) has been used to screen Tox21 10K library.
The ERR cells were dispensed at 2,000 cells/5 ul/well in 1536-well white plates using a Multidrop dispenser. After the assay plates were incubated at a 37 C/5% CO2 incubator for 6 hours, 23 nL of compounds dissolved in DMSO, positive and negative controls or DMSO only was transferred to the assay plate by a pin tool. The plates were incubated at 37 C for 18 hours. 4 ul/well of One-Glo reagent was added into the assay plates using a Flying Reagent Dispenser. After 30-minute incubation at room temperature, the luminescence intensity in the plates was measured using a ViewLux plate reader.
% is scaled to controls: 0 for no effect and ±100 for the full control effect.

Row | Structure (SMILES) | activity change, positive = activation [%]
1 | CC(CN1c2ccccc2Sc2ccccc21)N(C)C (stereo not given) | -5.06
2 | COC(=O)/C=C\C(=O)OC | 7.01
3 | COc1ccc2cc3[n+](cc2c1OC)CCc1cc2c(cc1-3)OCO2 | -43.6
4 | Nc1nc(N)c2nc(-c3ccccc3)c(N)nc2n1 | -33.8
5 | O=c1n(CCCN2CCN(c3cccc(Cl)c3)CC2)nc2ccccn12 | -14.9
6 | CC(=O)Nc1ccc(CC(=O)O)cc1 | -1.58

Same assay, conditions: ERR reporter cell line, ONE-Glo luciferase, 18 h; at 92.4 µM (top of the series)

Row | Structure (SMILES) | activity change, positive = activation
7 | CC(CN1c2ccccc2Sc2ccccc21)N(C)C (stereo not given) | -81.8% and -69.4%
8 | COCN(COC)c1nc(N(COC)COC)nc(N(COC)COC)n1 | -2.4% and 4.33%
9 | O=C(O)Cc1c[nH]c2ccccc12 | 5.71% and 6.87%
10 | O=C1OC(=O)c2c(Cl)c(Cl)c(Cl)c(Cl)c21 | -24.8%
11 | COC(=O)/C=C\C(=O)OC | 2.62%
12 | NC1CCCCC1N (stereo not given) | 1.49% and 5.92%
13 | C[n+]1ccn(CCO)c1 | 4.16% and -3.23%
14 | CCCCCC(C)=O | 9.83% and 4.6%
15 | COc1ccc2cc3[n+](cc2c1OC)CCc1cc2c(cc1-3)OCO2 | -64.1%
16 | CC(=O)OC(C)(C)C1CC=C(C)CC1 (stereo not given) | 5.97% and -1.38%
17 | COc1cc(NC(=O)CC(C)=O)c(OC)cc1Cl | -16.1% and -21.5%
18 | Nc1nc(N)c2nc(-c3ccccc3)c(N)nc2n1 | -44.9% and -45.9%
19 | CC1=CC(=O)CC(C)(C)C1 | -82.9% and 7.49%
20 | O=c1n(CCCN2CCN(c3cccc(Cl)c3)CC2)nc2ccccn12 | -28.6%
21 | CC(C=O)Cc1ccc(C(C)(C)C)cc1 (stereo not given) | -5.89% and -7.2%
22 | OCCOCCOCCOCCOCCO | 2.04% and 4.48%
23 | c1cnc2c(c1)ccc1cccnc12 | -72.1% and -45.5% and -63.4%

Row | Structure (SMILES) | activity change, positive = activation
24 | CCCCC(CC)COC(=O)c1ccc(C(=O)OCC(CC)CCCC)cc1 (stereo not given) | -0.0437%
25 | CC(COCC(C)OC(=O)c1ccccc1)OC(=O)c1ccccc1 (stereo not given) | -2.03% and -5.66%
26 | O=Cc1ccc(CO)o1 | 0.746% and -3.97%
27 | CC(=O)OCc1ccc2c(c1)OCO2 | -6.11% and 0.823%
28 | CS(=O)(=O)c1ccc(Cl)cc1 | 8.49%
29 | CC(=O)OCCC(C)C | 1.01% and 5.99%
30 | CCCOCC(C)O (stereo not given) | 5.9% and 6.38%
31 | CC(=O)Nc1ccc(CC(=O)O)cc1 | 9.59%
32 | C=CC(C)(C)C | 1.24% and -3.33%
33 | CCCCCCC(=O)O | 5.44% and -1.64%
34 | O=[N+]([O-])c1ccccc1C(F)(F)F | -5.97% and 7.68%
35 | O=C(c1ccccc1)c1ccc(O)c(O)c1O | -7.85% and -0.637%
36 | Cc1cc(C)c(O)c(C)c1 | 10.5% and 2.09%
37 | CN=C(NC#N)NCCSCc1nc[nH]c1C | 2.07%
38 | CC(C)(CO)CO | 2.96% and 5.63%
39 | C1CCCNCC1 | 1.64% and -2.2%
40 | CCCCCCCCCCCCCC(=O)O | -1.8% and -13.1%
